For 13 compounds, growth results are on record in PubChem BioAssay (NCI).

This is part of a sample that, as a whole, favours compounds with a hit. Of some 83,000 tested, about 20% had one in any assay.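 Testing used 96-well plates and a 48-hour single-concentration exposure. Example: -40 means 40% of the starting cells died.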 A number with no mark means an inactive call. The source made the active and inactive calls. How the source made its calls: active means growth percent below 10; inactive means the rest.

Among the test systems are DU-145 prostate; K-562 leukemia; MALME-3M melanoma; MDA-MB-231 breast; RXF 393 renal; SF-268 CNS; SF-295 CNS; SF-539 CNS; UACC-257 melanoma; M14 melanoma.
Common to all, as to assay: NCI-60 one-dose screen, 48 h (100 = growth as untreated, 0 = no growth, -100 = all killed)
Details in all cases: 10 µM unless noted

Turning to `COc1cccc(-c2nc3sccn3c2-c2ccnc(NCCCNS(=O)(=O)c3cccc(F)c3)c2)c1`, the growth is 31.9% in the assay with DU-145 prostate; 11.4% in the assay on K-562 leukemia; 28.1% in the assay with MALME-3M melanoma; 65.4% in the assay on MDA-MB-231 breast; 66.7% with RXF 393 renal; 40.9% in the assay on SF-268 CNS. Further, the growth in the assay with SF-295 CNS was 9.57% (active); with SF-539 CNS, 70%; with UACC-257 melanoma it was 20.6%; in the assay on M14 melanoma, 10.9%.

Turning to `CC1SC(c2ccc(N(C)C)cc2)N(NC(=O)C(O)(c2ccccc2)c2ccccc2)C1=O` (stereo not given), the growth with DU-145 prostate is 97.2%; with K-562 leukemia, 86.1%; in the assay with MALME-3M melanoma it was 87.6%; in the assay on MDA-MB-231 breast, 99.1%; in the assay with RXF 393 renal, 118%; in the assay with SF-268 CNS it was 141%. The growth in the assay with SF-295 CNS was 27.9%; in the assay on SF-539 CNS, 96.7%; in the assay with UACC-257 melanoma it was 106%; in the assay with M14 melanoma it was 96%.

In the case of `COC(=O)c1ccc2oc(NC(=O)c3ccc(Nc4ccc([N+](=O)[O-])cc4C)c([N+](=O)[O-])c3)nc2c1`, the growth in the assay on DU-145 prostate is 108%; with K-562 leukemia, 104%; with MALME-3M melanoma, 100%; in the assay with MDA-MB-231 breast, 105%; in the assay with RXF 393 renal, 103%; in the assay with SF-268 CNS, 97.9%. In addition, the growth in the assay on SF-295 CNS was 98.8%; with SF-539 CNS, 96.1%; with UACC-257 melanoma, 103%; with M14 melanoma it was 110%.

For `C#CCOc1ccc2ncnc(Nc3cccc(CNC(=O)CCl)c3)c2c1`, the growth is 57.9% [8.25 µM] in the assay with DU-145 prostate; 29.5% [8.25 µM] with K-562 leukemia; 68.8% [8.25 µM] in the assay on MALME-3M melanoma; 53.4% [8.25 µM] in the assay with MDA-MB-231 breast; 14% [8.25 µM] with RXF 393 renal; 39.7% [8.25 µM] in the assay with SF-268 CNS. Besides, the growth is 92% [8.25 µM] in the assay on SF-295 CNS, 54.8% [8.25 µM] with SF-539 CNS, 58.7% [8.25 µM] with UACC-257 melanoma and 61.7% [8.25 µM] in the assay with M14 melanoma.

As to `Cn1ccnc1C(=O)/C=C/c1ccccc1`, the growth with DU-145 prostate was -54.5% (active); with K-562 leukemia, 8.07% (active); with MALME-3M melanoma, 62.9%; in the assay on MDA-MB-231 breast it was 34.7%; in the assay on RXF 393 renal it was 12.9%; with SF-268 CNS, 23.3%. In addition, the growth in the assay on SF-295 CNS is 20.5%; in the assay with SF-539 CNS, -38% (active); in the assay with UACC-257 melanoma it was 51.8%; in the assay on M14 melanoma it was -1.9% (active).

In the case of `CC[C@H]1OC(=O)[C@H](C)[C@@H](O[C@H]2C[C@@](C)(OC)[C@@H](O)[C@H](C)O2)[C@H](C)[C@@H](O[C@@H]2O[C@H](C)C[C@H](N(C)C)[C@H]2O)[C@](C)(O)C[C@H](C)CN(C)[C@H](C)[C@@H](O)[C@]1(C)O`, the growth in the assay with DU-145 prostate was 109%; in the assay on K-562 leukemia it was 108%; with MALME-3M melanoma, 92%; in the assay with MDA-MB-231 breast it was 55.2%; with RXF 393 renal, 85.5%; in the assay on SF-268 CNS, 99.1%. For the same compound, the growth with SF-295 CNS is 108%; in the assay on SF-539 CNS, 102%; in the assay on UACC-257 melanoma it was 124%; in the assay with M14 melanoma, 96.4%.

As for `CCCc1cc(=O)n2c(C(=O)Nc3ccc(F)cc3)c(C(=O)Nc3ccc(F)cc3)sc2n1`, the growth with DU-145 prostate was 82.1% [30 µM]; in the assay with K-562 leukemia, 75.1% [30 µM]; in the assay with MALME-3M melanoma it was 38.5% [30 µM]; in the assay on MDA-MB-231 breast, 44.2% [30 µM]; with RXF 393 renal, 10.4% [30 µM]; in the assay on SF-268 CNS it was 18.1% [30 µM]. Moreover, the growth with SF-295 CNS is 73% [30 µM]; in the assay on SF-539 CNS, 63.2% [30 µM]; in the assay with UACC-257 melanoma, 67.2% [30 µM]; in the assay with M14 melanoma, 70.9% [30 µM].

`O=c1cc(CSc2nnc(SCc3cc(=O)oc4c3ccc3ccccc34)o2)c2ccc3ccccc3c2o1`: the growth was 109% with DU-145 prostate; 97.7% in the assay with K-562 leukemia; 102% in the assay on MALME-3M melanoma; 95.8% with MDA-MB-231 breast; 119% with RXF 393 renal; 96.7% with SF-268 CNS. In addition, the growth in the assay on SF-295 CNS is 96.1%; with SF-539 CNS, 101%; in the assay on UACC-257 melanoma, 93.6%; in the assay on M14 melanoma, 103%.

For `CCCCCCN(CCCCCC)CCC(O)c1ccc2ccccc2c1` (stereo not given), the growth with DU-145 prostate is 74.3%; in the assay on K-562 leukemia it was 27.9%; in the assay on MALME-3M melanoma it was 68.5%; in the assay with MDA-MB-231 breast, 42.4%; with RXF 393 renal, 46.7%; with SF-268 CNS it was 73.3%. Also, the growth in the assay with SF-295 CNS is 52.5%; in the assay with SF-539 CNS, 61.9%; in the assay with UACC-257 melanoma, 85.3%; with M14 melanoma it was 50.2%.

For the compound `Cn1cc(-c2nonc2-c2cn(C)c3ccc(F)cc23)c2ccccc21`, the growth was 13.6% in the assay on DU-145 prostate; 9.9% (active) with K-562 leukemia; 54.1% in the assay on MALME-3M melanoma; 25.6% with MDA-MB-231 breast; -13.4% (active) in the assay on RXF 393 renal; 43.3% with SF-268 CNS. For the same compound, the growth in the assay on SF-295 CNS is 26%; with SF-539 CNS it was -25.4% (active); in the assay on UACC-257 melanoma it was 60.6%; in the assay with M14 melanoma it was 18.6%.

Take `Cn1cc(-c2nonc2-c2c[nH]c3ccc(F)cc23)c2cccnc21`: the growth in the assay on DU-145 prostate was 96%; in the assay with K-562 leukemia it was 58%; in the assay with MALME-3M melanoma, 93.4%; in the assay on MDA-MB-231 breast, 78.4%; in the assay with RXF 393 renal it was 72.8%; in the assay with SF-268 CNS, 78.3%. In addition, the growth with SF-295 CNS is 78.9%; in the assay with SF-539 CNS, 88.7%; in the assay on UACC-257 melanoma, 89.9%; in the assay with M14 melanoma, 90.3%.

With `O=C(CCN1C(=O)/C(=C/c2ccc(Cl)cc2)SC1=S)NCCCN1CCOCC1`, the growth was 106% with DU-145 prostate; 97.8% in the assay on K-562 leukemia; 100% with MALME-3M melanoma; 100% in the assay on MDA-MB-231 breast; 109% with RXF 393 renal; 95.7% in the assay on SF-268 CNS. The growth with SF-295 CNS was 95.2%; in the assay on SF-539 CNS, 93.7%; with UACC-257 melanoma, 102%; with M14 melanoma it was 103%.

On to `O=C(COc1ccc(/C=C2\COc3ccccc3C2=O)cc1)Nc1nccs1`, for which the growth was 107% in the assay with DU-145 prostate; -8.33% (active) in the assay on K-562 leukemia; 88.5% in the assay on MALME-3M melanoma; 95.9% in the assay on MDA-MB-231 breast; 96.4% in the assay with RXF 393 renal; 92.8% in the assay on SF-268 CNS. Further, the growth in the assay on SF-295 CNS was 112%; in the assay with SF-539 CNS, 85.9%; with UACC-257 melanoma, 98.5%; with M14 melanoma, 93.2%.
